Out of some 290,000 compounds screened, about 2,300 (0.79%) were called active. The entries come from a sample that favours actives as a whole. Unmarked numbers belong to inactive results. Rule as the data show it: active = inhibition above about 22%; inactive = the rest.
experiment: IEC-6 cell viability reduction – luminescence, cytotoxicity control for KLF5 inhibitor project, primary screen (AID 1825); conditions: IEC-6 cytotoxicity, at 5 µM, stronger effect = higher value;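 also: 0% = plate median of test compound wells and 100% = cytotoxic reference compound wells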

Which inhibition does the source give for `CCCCCCCCCCCCn1ccc(=N)cc1` here?
Its inhibition is 78.8% (active).

Which inhibition does the source give for `COc1cc(Cn2c(N)c(C(=O)NCc3ccco3)c3nc4ccccc4nc32)cc(OC)c1OC` here?
Its inhibition is 7.4%.

With `CCc1nc2ccccc2c(=O)n1-c1cccc(OC)c1` as the molecule, how does the inhibition read?
Its inhibition is -0.6%.

Which inhibition does the source give for `CN(c1ccccc1)c1ccc([N+](=O)[O-])c2nonc12` here?
The inhibition was 13.2%.

With `Cc1nc2ccccc2c(=O)n1-c1ccc(Cl)cc1Cl` as the molecule, how does the inhibition read?
The inhibition was -4.8%.

For `COc1ccc(-c2nn(CCC#N)cc2C(=O)Nc2ccc(C(C)=O)cc2)cc1`, which inhibition is on record?
Its inhibition is -1.6%.

With `COc1cccc(N2C(=O)NC(=O)/C(=C\c3ccc([N+](=O)[O-])s3)C2=O)c1` as the molecule, how does the inhibition read?
The inhibition was -9.9%.

Which inhibition does the source give for `COc1cc2nc(N3CCN(C(=O)[C@@H]4CCCO4)CC3)nc(N)c2cc1OC` here?
The inhibition was -0.7%.

With `CC1=CC(=Cc2sc3ccccc3[n+]2C)C=C(C)O1` as the molecule, how does the inhibition read?
The inhibition was 25.9% (active).

Which inhibition does the source give for `Cc1cc2ccccn2c1C(C[N+](=O)[O-])c1c(F)cccc1Cl` (stereo not given) here?
The inhibition was 47.4% (active).

With `COc1cc(-n2c(=S)[nH]c3ccc(C)cc3c2=O)c(Cl)cc1Cl` as the molecule, how does the inhibition read?
Its inhibition is 27.3% (active).

With `CCOc1cccc(=NC2CCCCC2)c2c(C)[nH]c(C)c12` as the molecule, how does the inhibition read?
The inhibition was -11.4%.

For `COc1ccc(N2C(=O)/C(=C/c3ccco3)C(=O)NC2=S)cc1`, which inhibition is on record?
The inhibition was -11.8%.

With `O=c1c2ccccc2nc(/C=C/c2ccco2)n1-c1ccccc1O` as the molecule, how does the inhibition read?
Its inhibition is -4.9%.

For `CC(=O)Nc1ccc(C(=O)C(Cc2ccccc2)N(C)C)cc1` (stereo not given), which inhibition is on record?
Its inhibition is -0.8%.

For `CN(C)CC1Oc2ccccc2OC1(O)c1ccccc1` (stereo not given), which inhibition is on record?
Its inhibition is 10.6%.

For `COc1ccc(C(=O)CC2C(=O)N(C)C(=O)N(C)C2=O)cc1`, which inhibition is on record?
The inhibition was 2%.

For `COc1ccc(-c2nn(CCC#N)cc2C(=O)O)cc1`, which inhibition is on record?
The inhibition was -8.6%.

For `CCOP(=S)(OCC)C(O)CCCCCn1c(=O)c(F)cn(C2CCCO2)c1=O` (stereo not given), which inhibition is on record?
The inhibition was -1.2%.

With `CC(=O)c1c(C)n(C(C)C)c2ccc(O)cc12` as the molecule, how does the inhibition read?
Its inhibition is 3.8%.
